High-throughput results (PubChem)
Shown are actives, neighbours in structure and some others; about 12% of the full set was active somewhere.
HP1b binding inh – HP1-beta chromodomain-methylated histone interaction inhibition; Potency, µM (highest dose often 114 µM), for inactives: at the highest dose activity change, negative = inhibition, most hits filed as inhibitors; AID 540317; AlphaScreen HP1-beta / biotin-H3K9me3 peptide binding; 390,000 tested, 0.56% active; P83916; note: nearly all actives have a fitted effect of over 70% in size
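Compound inhibition of the preformed complex between 50 nM HP1-beta and 50 nM biotinylated H3K9me3 peptide was read by AlphaScreen. Buffer was PBS pH 7.4 with 0.01% Tween-20. Incubations ran 30 min at room temperature, with 10 ug/mL donor/acceptor beads.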
Sfp PPTase inh – inhibitors of Bacillus subtilis Sfp phosphopantetheinyl transferase; Q9F4F7; Biochemical Sfp PPTase activity, qHTS; Potency, µM, for the others: largest response in the series, negative = inhibition, most hits filed as inhibitors; 310,000 tested, 3.5% active; AID 1490;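 note: the enzyme is Sfp with the accession as filed and its product quenches rhodamine fluorescence; 0% = enzyme reaction without inhibitor and -100% = no enzyme wells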
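With Hepes-Na pH 7.6 buffer containing 10 mM MgCl2, Sfp (15 nM) modified BHQ-2-YbbR (12.5 uM) using rhodamine-CoA (5 uM). Two reads 30 minutes apart at 525/598 nm yielded each well's rate.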
L3MBTL1 inh – blocks human L3MBTL1 | Q9Y468 | AlphaScreen L3MBTL1–H3K9me1 peptide binding | Potency, µM (highest dose often 57.1 µM), inactives show at the highest dose activity, negative = inhibition, actives largely listed as inhibitors | 230,000 tested, 0.66% active | AID 485360; note: % is set by controls: 0 for no effect and ±100 for the full control effect; nearly all actives have a fitted effect of over 60% in size
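L3MBTL1 50 nM + b-AHA-H3(1-15)K9me1 75 nM, 30 min RT; compound added, 30 min RT; streptavidin donor/Ni-chelate acceptor beads 10 ug/mL each final, 30 min RT dark; AlphaScreen read.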
JMJD2A Tudor – inhibitors of human JMJD2A Tudor domain; Potency, µM (top dose mostly 114 µM), without a hit: at the highest dose activity change, negative = inhibition, usual class: inhibitors; O75164; 390,000 tested, 4.4% active; AlphaScreen JMJD2A-Tudor / H3K4me3 peptide binding; note: % is set by controls: 0 for no effect and ±100 for the full control effect; nearly all actives have a fitted effect of over 50% in size
Target sequence (O75164 whole entry, looked up, the tested form may be a part): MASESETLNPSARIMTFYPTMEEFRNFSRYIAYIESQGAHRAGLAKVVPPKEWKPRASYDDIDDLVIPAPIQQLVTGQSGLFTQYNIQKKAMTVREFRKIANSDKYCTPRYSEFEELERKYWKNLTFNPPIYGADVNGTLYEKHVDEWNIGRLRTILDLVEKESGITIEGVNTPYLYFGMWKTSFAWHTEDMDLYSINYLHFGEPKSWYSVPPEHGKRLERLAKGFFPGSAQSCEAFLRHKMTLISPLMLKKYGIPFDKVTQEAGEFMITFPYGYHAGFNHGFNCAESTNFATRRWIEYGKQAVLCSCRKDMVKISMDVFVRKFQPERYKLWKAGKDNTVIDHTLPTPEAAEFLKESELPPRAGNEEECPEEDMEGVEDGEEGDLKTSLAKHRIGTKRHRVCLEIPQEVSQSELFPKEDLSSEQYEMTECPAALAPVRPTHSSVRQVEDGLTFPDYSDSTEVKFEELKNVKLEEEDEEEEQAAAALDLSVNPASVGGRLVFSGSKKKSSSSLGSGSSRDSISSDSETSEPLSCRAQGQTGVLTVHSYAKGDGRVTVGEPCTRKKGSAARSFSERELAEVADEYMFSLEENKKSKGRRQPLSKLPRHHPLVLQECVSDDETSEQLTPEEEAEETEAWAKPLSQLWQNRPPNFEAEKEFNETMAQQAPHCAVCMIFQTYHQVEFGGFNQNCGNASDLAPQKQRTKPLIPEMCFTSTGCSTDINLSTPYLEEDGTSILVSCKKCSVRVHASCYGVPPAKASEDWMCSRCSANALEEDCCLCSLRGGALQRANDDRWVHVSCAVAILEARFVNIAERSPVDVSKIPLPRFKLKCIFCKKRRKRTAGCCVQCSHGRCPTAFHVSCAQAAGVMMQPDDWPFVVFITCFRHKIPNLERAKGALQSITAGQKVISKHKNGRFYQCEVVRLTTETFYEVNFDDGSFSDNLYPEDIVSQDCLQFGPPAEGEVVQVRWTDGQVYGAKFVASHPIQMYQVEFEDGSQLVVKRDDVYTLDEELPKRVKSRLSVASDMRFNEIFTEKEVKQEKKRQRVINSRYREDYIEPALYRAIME
BAZ2B block – inhibitors of human BAZ2B bromodomain. Potency, µM (doses to about 114 µM), without a hit: at the highest dose activity change, negative = inhibition, usual class: inhibitors. Q9UIF8. AlphaScreen BAZ2B-H3K14Ac peptide displacement. 360,000 tested, 4.4% active; note: % is set by controls: 0 for no effect and ±100 for the full control effect; nearly all actives have a fitted effect of over 60% in size
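BAZ2B (50 nM) with biotin-H3(5-23)K14Ac peptide (50 nM) in PBS pH 7.4, 0.01% Tween-20, preformed 30 min, then compound 30 min at room temperature; top concentration 110uM. AlphaScreen streptavidin donor/nickel chelate acceptor beads (10 ug/mL final), 20 min dark, signal read.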
G9a block – blocks human histone lysine methyltransferase G9a; Q96KQ7; G9a H3K9 monomethylation, AlphaScreen, 2 h; Potency, µM (series often up to 102 µM), inactives show top-dose activity, negative = inhibition, most hits filed as inhibitors; 350,000 tested, 8.8% active; AID 504332; note: % is set by controls: 0 for no effect and ±100 for the full control effect; nearly all actives have a fitted effect of over 75% in size
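Compounds were preincubated with 20 nM G9a for 15 min, after which biotinylated H3K9 peptide (500 nM) and SAM (20 uM) started a 2 h room-temperature reaction. Monomethylated product was quantified by antibody-based AlphaScreen chemiluminescence.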
The depositor's hits bear a star; ? = inconclusive; . = not tested or not shown; ! = not confirmed by another sample; [ ] = another dose, or the depositor's remark. Calls come from the whole dose curve; as a rule, active = well fitted curve in the direction sought with a large enough effect; inconclusive = small, poorly fitted or top-dose-only effect, or another doubt; inactive = no such curve, though single readings can be large; an effect the other way counts as inactive or inconclusive. Potency is the fitted concentration of half-maximal effect.

SMILES | HP1b binding inh | Sfp PPTase inh | L3MBTL1 inh | JMJD2A Tudor | BAZ2B block | G9a block
CCc1ccccc1NC(=O)CN1CCN(CC(=O)Nc2ccc3c(c2)OC2(CCCCC2)O3)CC1 | 16% | . | . | ? | . | .
CO/N=C/c1ccc(Oc2ccc(C)cc2)c([N+](=O)[O-])c1 | 0% | -10% | 27% | 13µM* | 2% | 9%
O=C(COC(=O)c1n[nH]c(=O)c2ccccc12)Nc1ccccc1F | 34% | . | 0% | -7% | . | .
COc1cccc2sc(NC(=O)c3ccc4c(c3)OCCO4)nc12 | 17%[57 µM] | . | . | -34% | 5% | 5%[59 µM]
Cc1cc(C)c(NC(=O)CN2CCN3CCCC3C2)c(C)c1 (stereo not given) | 18% | -17% | -10% | -10% | -6% | 11µM*
O=C(CSc1ccc2nnc(-c3ccc(Cl)cc3)n2n1)N1CCCC1 | 37% | 19% | 3% | -23% | 10% | 35µM*
Cc1ccccc1NC(=O)c1nc2nccc(C)n2n1 | . | -1% | 44% | . | -2% | 5%
NC(=O)COC(=O)c1ccc2c(c1)S(=O)(=O)c1ccccc1C2=O | 7% | -3% | . | -8% | 3% | -17%
CCCCCCCCCCC(C)=O | . | 25% | . | . | . | .
COc1ccc(C(=O)Nc2nc3c(s2)CCc2cc(OC)ccc2-3)cc1 | -12% | . | . | -28% | -22% | 6.3µM*
O=C(COc1ccc(/C=N/NC(=O)c2ccccc2)cc1)Nc1ccc([N+](=O)[O-])cc1 | 31% | 7% | 9% | -19% | 12% | .
Cc1ccc(OCCCn2ccnc2)c(Br)c1 | ? | 0% | -4% | 22µM* | 56µM* | 14µM*
O=c1c(-c2ccc(O)cc2)coc2cc(O[C@@H]3O[C@H](CO)[C@@H](O)[C@H](O)[C@H]3O)cc(O)c12 | . | 12% | . | . | . | .
COc1ccc(-c2nc(C#N)c(NCc3ccc(C)cc3)o2)cc1OC | 27% | -7% | . | -8% | -7% | -25%[59 µM]
CCOc1ccc(CN(C)CC(=O)Nc2cccc3ccccc23)cc1OC | ? | ? | -5% | 0.79µM* | . | 7.1µM*
CC(CN1c2ccccc2Sc2ccccc21)N(C)C (stereo not given) | -14% | 50µM*! | -7% | ? | 45µM* | 15µM*!
COCCn1c(-c2ccc(OC)cc2)cnc1SCC(=O)Nc1cccc2ccccc12 | -47% | 6% | ? | 25µM* | 18µM* | 35µM*
COc1cc(/C=C/c2ccc3cccc(O)c3n2)ccc1O | 13% | ? | . | ? | -21% | 1%
Cn1c(CCC(=O)O)nc2cc(S(=O)(=O)N3CCCC3)ccc21 | 4%[57 µM] | . | 9% | -14% | . | .
COc1ccc(CN2CCC(C)CC2)cc1OCc1ccccc1 | 9% | 13% | -5% | -19% | 1% | 21%
COc1cccc(OCCOc2ccccc2[N+](=O)[O-])c1 | 103% | . | . | 40% | . | .
O=C(NC1CCN(C(=S)Nc2ccc(F)cc2)CC1)c1ccco1 | 36% | 2% | . | -2% | -22% | 9%
COc1ccc2cc(CCNC(=O)c3ccco3)c(=O)[nH]c2c1 | 38% | 13% | . | -6% | 0% | 45µM*
CCOc1cc(-c2nc(-c3ccc(-c4ccc(OC)cc4)nc3OC)no2)cc(OCC)c1OCC | 35% | . | . | 8% | 1% | 5%[59 µM]
CCC1CCc2sc(C(=O)OCC(=O)N(CCOC)c3c(N)n(Cc4ccccc4)c(=O)[nH]c3=O)cc2C1 (stereo not given) | 11% | . | -11% | -8% | 1% | 28µM*
SMILES | HP1b binding inh | Sfp PPTase inh | L3MBTL1 inh | JMJD2A Tudor | BAZ2B block | G9a block
COc1ccc(N2CCN(C(C)C(=O)N3CC(C)OC(C)C3)CC2)cc1 (stereo not given) | ? | ? | . | 0.89µM* | 56µM* | 45µM*
O=c1c(-c2cccs2)nc2cnc(N3CCOCC3)nc2n1-c1ccccc1 | . | 5% | . | . | . | 14%[0.501 µM]
COc1cc(C2Nc3ccccc3C(=O)N2c2ccccc2OC)ccc1O (stereo not given) | 7% | -10% | . | -26% | ? | -54%[2.33 µM]
CCC(NC(=O)Nc1cccc(C)c1)c1c(-n2cccc2)sc2c1CCN(C)C2 (stereo not given) | 3% | . | . | ? | -38% | -31%[59 µM]
NC(=O)c1ccc(NC(=O)C2COc3ccccc3O2)cc1 (stereo not given) | 30% | 11% | 2% | -1% | 6% | 19%
CCOc1ccc(N=Nc2c(=O)[nH]n3c(C)cc(C)nc23)cc1 | ? | -11% | 0% | ? | ? | 7.1µM*
COc1ccc(CNC(=O)C2Cc3ccccc3CN2C(=O)c2ccco2)cc1 (stereo not given) | 36% | 13% | . | -11% | -24% | -7%
N#CC1=C(N)C(C#N)(C#N)C(c2cccnc2)C2CCCC=C12 (stereo not given) | . | 18µM* | -9% | . | -22% | 45µM*
Cc1cc(N2C(=O)c3ccccc3C2=O)n[nH]1 | . | . | . | -3% | . | .
O=[N+]([O-])c1cccc(C=NNc2ccc3ccccc3n2)c1O | 19% | . | . | 22µM* | . | .
CCCCn1nc(C(=O)NC2CCCCCC2)c2ccccc2c1=O | 48% | . | -1% | -11% | . | .
COc1cccc(C2C=C(Nc3ccccc3)C(=O)N2c2ccccc2)c1 (stereo not given) | 27% | 63µM* | 7% | -18% | 11% | 45µM*
CCOC(=O)c1c(-n2c(C)cc(C=O)c2C)sc2c1CCCC2 | -30% | ? | -4% | 56µM* | ? | ?
Cc1c(C(=O)c2ccccc2)c2ccccn2c1CCC#N | 54% | 14% | . | -9%[11.4 µM] | -37% | ?
O=C(O)Cc1cc2ccccc2nc1C(=O)O | . | 79µM* | . | . | . | .
Cc1cccc(N2CCN(C(=O)CCC(=O)N3CC(C)Oc4ccccc43)CC2)c1C (stereo not given) | 25% | -10% | -4% | -14% | -4% | 15%
COc1ccccc1OCC(=O)N(Cc1ccc(Cl)cc1)CC1CCCO1 (stereo not given) | 13% | . | . | -12% | 0% | 7%[59 µM]
COc1ccc(Oc2ncc3nc(-c4ccc(OC)cc4)c(=O)n(C4CC4)c3n2)cc1 | . | 20% | . | . | . | 2%[0.501 µM]
CSc1nc(-c2cccs2)c(C#N)c(=O)[nH]1 | 0% | 0% | 1% | -6% | -20% | 45µM*
Cc1cccc(CN2C(=O)/C(=C\c3ccc(C(=O)NCCCN4CCN(C)CC4)cc3)Oc3ccccc32)c1 | . | 50µM* | . | . | -8%[57.1 µM] | ?
